The record followed here is PubChem BioAssay (NCI).

This is part of a sample that, as a whole, favours compounds with a hit. Of some 79,000 tested, about 15% had one in any assay. Active and inactive are the calls of the source. Cut-off read from the data, not from the text of the source: active = growth inhibition above about 70%; inactive = the rest.

One experiment is described as follows: NCI Yeast Anticancer Drug Screen. Data for the rad50 strain (AID 155).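 Note: 0% = growth of vehicle-only cultures of the same strain.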 The settings on record: S. cerevisiae rad50 strain growth inhibition; at 50.0 µM; hits give high values. The method, boiled down: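 Cells are treated with compound, grown, and their growth is then scored against vehicle-only cultures of the same repair-deficient yeast strain.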
As to `COC(=O)C1C(=O)C2CCC1C(=O)C2C(=O)OC` (stereo not given), the growth inhibition was 1.95% (inactive).
In the case of `O=C1CCCCCCCCCCOCCCCO1`, the growth inhibition is -2.4% (inactive).
Same read-out and setting: the result for `CC(C)c1ccc(/C=C/C(=O)c2ccc([N+](=O)[O-])cc2)cc1` reads 9.75% (inactive); that for `O=c1ccc2cc3ccoc3c(OCCOCCOCCOCCOc3c4occc4cc4ccc(=O)oc34)c2o1`, 14.7% (inactive); that for `O=C1CSC(c2ccc(Br)cc2)N1c1nncs1` (stereo not given), -2.75% (inactive).
Regarding `CCC(C)(C)N`, the growth inhibition is 0.3% (inactive).
On to `c1scc2c1COCCOCCOCCOCCOCCOCCOC2`, for which the growth inhibition is -21.7% (inactive).
In the case of `Brc1c(CCc2ccc3ccccc3c2Br)ccc2ccccc12`, the growth inhibition is 0.1% (inactive).
On the same count and under the same terms, the result for `C/C=C(\Cl)C(OC(C)=O)OC(C)=O` reads -1.45% (inactive); that for `CN(C)CCC(=O)N1CCc2c([nH]c3ccccc23)C1c1cccnc1` (stereo not given), -15.2% (inactive).
Still for that read-out and setting: the result for `O=C(O)C1CCCCC1C(=O)Nc1ccc(Cl)c(Cl)c1` (stereo not given) reads 5.75% (inactive).
Take `CC1(COc2ccccc2)NC(=O)c2ccccc2O1` (stereo not given): the growth inhibition was -5.85% (inactive).
Turning to `COC(=O)c1ccc(NCC2=CC(=O)c3ccccc3C2=O)cc1`, the growth inhibition is 46.9% (inactive).
On to `CCOC(=O)c1c(C)nc(C)nc1N`, for which the growth inhibition was 0.2% (inactive).
For `C/C(=C\CNc1ncnc2c1ncn2C1CCCCO1)COP(=O)(O)O` (stereo not given), the growth inhibition was 19.6% (inactive).
Consider `O=C(CCN1C(=O)CC1c1ccco1)N1CCOCC1` (stereo not given), for which the growth inhibition is -1.55% (inactive).
For the compound `COc1cc(C(C)O)c[n+](CCc2c[nH]c3ccccc23)c1` (stereo not given), the growth inhibition is -30% (inactive).
For the compound `O=C(c1ccc(F)cc1)c1ccc2ccccc2c1C(=O)O`, the growth inhibition is 4.4% (inactive).
`O=C(Nc1cccc(Cl)c1)Nc1ccc(Sc2ccc(Cl)cc2)o1`: the growth inhibition was 55.1% (inactive).
Take `c1ccc(C(C2=Nc3cccc4cccc(c34)N2)c2ccccc2)cc1`: the growth inhibition was -36.6% (inactive).
Consider `O=C1C2=C(c3ccccc31)C(c1ccccc1Cl)N1C(=O)CCSC1=N2` (stereo not given), for which the growth inhibition is 2.9% (inactive).
Regarding `Cc1ccc(NC2=N/C(=C/c3ccco3)C(Cl)=N2)cc1`, the growth inhibition was -21.5% (inactive).
Turning to `c1ccc(C2Nc3ccccc3NC2c2ccccc2)cc1` (stereo not given), the growth inhibition was 29.5% (inactive).
For `O=C1CC2(CCc3ccccc32)C(=O)N1CN1CCN(c2ccccn2)CC1` (stereo not given), the growth inhibition was 0.55% (inactive).
For `CC1(C)COC(c2ccccc2Cl)OC1`, the growth inhibition was 20.1% (inactive).
Regarding `COc1ccc(C2=NOC3COC4C=CC=CC4OCC23)cc1` (stereo not given), the growth inhibition is -11.4% (inactive).
In the case of `Cc1ccc(NC(=O)CC2SC(=Nc3cccc(Cl)c3C)NC2=O)cc1` (stereo not given), the growth inhibition is 30.9% (inactive).
`CC1(C)CC2=C(Sc3ccccc3N2)C(=O)C1C(=O)C(=O)Nc1cccc([N+](=O)[O-])c1` (stereo not given): the growth inhibition was -22.1% (inactive).
As for `Cc1csc(=NCc2cccnc2)n1C`, the growth inhibition was 14.7% (inactive).
`O=C1Nc2ccccc2C1O` (stereo not given): the growth inhibition was 7.15% (inactive).
Same read-out and setting: the result for `Cc1c(-c2ccc3c(c2)COC3)sc(N)c1C#N` reads 4.7% (inactive); that for `CCc1cc2c(c3c1CCCC3)CC1(Cc3ccc(C(=O)OC)cc3C1)C2` (stereo not given), 3.65% (inactive); that for `O=C1NCC/C1=C\c1ccccc1`, -7.2% (inactive).
On the same count and under the same terms, as for `CCCNC(=S)/N=C\c1c(O)c2ccccc2oc1=O`, the figure is -38.8% (inactive); as for `O=c1[nH]c2c([N+](=O)[O-])cc(Cl)cc2nc1/C=C(\O)c1cccnc1`, 18.4% (inactive).
The same measure, in the same setting: the result for `CC12CC3(Nc4ccccc4C3(C)O)OC1(C)c1ccccc1N2` (stereo not given) reads 1.1% (inactive); that for `COC(=O)C(Br)(C(=O)OC)C(c1ccccc1)c1ccccc1`, 38.1% (inactive); that for `c1ccc(-c2ccc(-c3cc4ccccc4c4ccccc34)cc2)cc1`, -13.8% (inactive).
Consider `Nc1nc(C2CCCCC2)cs1`, for which the growth inhibition is 54.2% (inactive).
With `CCCCCCC1NC(CCCCCC)N2C(CCCCCC)N12` (stereo not given), the growth inhibition is 28.9% (inactive).

Another experiment can be described thus: NCI Yeast Anticancer Drug Screen. Data for the mec2-1 strain (AID 157). The settings on record: S. cerevisiae mec2-1 strain, at 50.0 µM, hits give high values. The method, boiled down: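 Yeast mec2-1 mutant treated with compound. Readout: growth inhibition vs vehicle controls.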
As to `COC(=O)C1C(=O)C2CCC1C(=O)C2C(=O)OC` (stereo not given), the growth inhibition is -2.8% (inactive).
Turning to `O=C1CCCCCCCCCCOCCCCO1`, the growth inhibition is 2.9% (inactive).
The same measure, in the same setting: as for `CC(C)c1ccc(/C=C/C(=O)c2ccc([N+](=O)[O-])cc2)cc1`, the figure is 2.2% (inactive); as for `O=c1ccc2cc3ccoc3c(OCCOCCOCCOCCOc3c4occc4cc4ccc(=O)oc34)c2o1`, 17.4% (inactive).
As for `O=C1CSC(c2ccc(Br)cc2)N1c1nncs1` (stereo not given), the growth inhibition was 19.6% (inactive).
As to `CCC(C)(C)N`, the growth inhibition was 2.7% (inactive).
For the compound `c1scc2c1COCCOCCOCCOCCOCCOCCOC2`, the growth inhibition was -14.8% (inactive).
With `Brc1c(CCc2ccc3ccccc3c2Br)ccc2ccccc12`, the growth inhibition was 10.2% (inactive).
`C/C=C(\Cl)C(OC(C)=O)OC(C)=O`: the growth inhibition is -0.2% (inactive).
On to `CN(C)CCC(=O)N1CCc2c([nH]c3ccccc23)C1c1cccnc1` (stereo not given), for which the growth inhibition is -34.6% (inactive).
Consider `O=C(O)C1CCCCC1C(=O)Nc1ccc(Cl)c(Cl)c1` (stereo not given), for which the growth inhibition is 20.1% (inactive).
On to `CC1(COc2ccccc2)NC(=O)c2ccccc2O1` (stereo not given), for which the growth inhibition was -13.4% (inactive).
Take `COC(=O)c1ccc(NCC2=CC(=O)c3ccccc3C2=O)cc1`: the growth inhibition is 38% (inactive).
On the same count and under the same terms, as for `CCOC(=O)c1c(C)nc(C)nc1N`, the figure is -2.5% (inactive); as for `C/C(=C\CNc1ncnc2c1ncn2C1CCCCO1)COP(=O)(O)O` (stereo not given), 6.4% (inactive).
For the compound `O=C(CCN1C(=O)CC1c1ccco1)N1CCOCC1` (stereo not given), the growth inhibition is -36.1% (inactive).
On to `COc1cc(C(C)O)c[n+](CCc2c[nH]c3ccccc23)c1` (stereo not given), for which the growth inhibition is -19.5% (inactive).
The same measure, in the same setting: as for `O=C(c1ccc(F)cc1)c1ccc2ccccc2c1C(=O)O`, the figure is 7.65% (inactive); as for `O=C(Nc1cccc(Cl)c1)Nc1ccc(Sc2ccc(Cl)cc2)o1`, 7% (inactive); as for `c1ccc(C(C2=Nc3cccc4cccc(c34)N2)c2ccccc2)cc1`, -18.4% (inactive).
On to `O=C1C2=C(c3ccccc31)C(c1ccccc1Cl)N1C(=O)CCSC1=N2` (stereo not given), for which the growth inhibition is 0.4% (inactive).
Take `Cc1ccc(NC2=N/C(=C/c3ccco3)C(Cl)=N2)cc1`: the growth inhibition is -22.1% (inactive).
Same read-out and setting: as for `c1ccc(C2Nc3ccccc3NC2c2ccccc2)cc1` (stereo not given), the figure is 5.75% (inactive); as for `O=C1CC2(CCc3ccccc32)C(=O)N1CN1CCN(c2ccccn2)CC1` (stereo not given), 3.5% (inactive).
Turning to `CC1(C)COC(c2ccccc2Cl)OC1`, the growth inhibition is 9% (inactive).
Regarding `COc1ccc(C2=NOC3COC4C=CC=CC4OCC23)cc1` (stereo not given), the growth inhibition is -22.1% (inactive).
For the compound `Cc1ccc(NC(=O)CC2SC(=Nc3cccc(Cl)c3C)NC2=O)cc1` (stereo not given), the growth inhibition was 27.9% (inactive).
On to `CC1(C)CC2=C(Sc3ccccc3N2)C(=O)C1C(=O)C(=O)Nc1cccc([N+](=O)[O-])c1` (stereo not given), for which the growth inhibition was -22.8% (inactive).
Take `Cc1csc(=NCc2cccnc2)n1C`: the growth inhibition was -9.75% (inactive).
With `O=C1Nc2ccccc2C1O` (stereo not given), the growth inhibition was 3.3% (inactive).
Turning to `Cc1c(-c2ccc3c(c2)COC3)sc(N)c1C#N`, the growth inhibition is -4.3% (inactive).
On the same count and under the same terms, as for `CCc1cc2c(c3c1CCCC3)CC1(Cc3ccc(C(=O)OC)cc3C1)C2` (stereo not given), the figure is -11.7% (inactive); as for `O=C1NCC/C1=C\c1ccccc1`, -10.7% (inactive); as for `CCCNC(=S)/N=C\c1c(O)c2ccccc2oc1=O`, -56.8% (inactive).
As to `O=c1[nH]c2c([N+](=O)[O-])cc(Cl)cc2nc1/C=C(\O)c1cccnc1`, the growth inhibition is 0.7% (inactive).
The same measure, in the same setting: the result for `CC12CC3(Nc4ccccc4C3(C)O)OC1(C)c1ccccc1N2` (stereo not given) reads 9.35% (inactive).
`COC(=O)C(Br)(C(=O)OC)C(c1ccccc1)c1ccccc1`: the growth inhibition was 41.3% (inactive).
Consider `c1ccc(-c2ccc(-c3cc4ccccc4c4ccccc34)cc2)cc1`, for which the growth inhibition is -15% (inactive).
Regarding `Nc1nc(C2CCCCC2)cs1`, the growth inhibition is 29.8% (inactive).
With `CCCCCCC1NC(CCCCCC)N2C(CCCCCC)N12` (stereo not given), the growth inhibition was 16.8% (inactive).
